These results are taken from PubChem BioAssay (NCATS).

SMILES strings stand for the structures. Records with an inconclusive call do not appear. Unmarked numbers belong to inactive results. Calls of active or inactive are those of the source. The call rests on the fitted dose curve; in most records, active means well fitted cell-killing curve with a large enough effect; inconclusive means small, poorly fitted or top-dose-only effect; inactive means no such curve, though single readings can be large or run the other way.
Potency means the concentration at half of the fitted maximal effect.

This assay in a line: qHTS of pediatric cancer cell lines to identify multiple opportunities for drug repurposing: Primary screen for NB1643 cells (AID 1347099). Further: nearly all actives have a fitted effect of over 50% in size. The note with it: NB1643 neuroblastoma viability, CellTiter-Glo luminescence, 48 h; series mostly up to 46 µM; activity change, negative = cytotoxic: at the top concentration. The text has this:
Drug repurposing or repositioning has been offered as a strategy for drug development in oncology programs. This approach has special potential for childhood cancers and other rare or orphan diseases, where the expected return on new drug development has been a disincentive to pharmaceuticals. […] In this project we exploit the poly-pharmacology of drugs to discover new indications via phenotypic screening of a panel of 19 well-characterized cell lines derived from solid tumors seen in children and adolescents. The goal is to identify approved drugs with previously unrecognized anticancer properties that has the potential to reveal new mechanisms and biological processes involved in carcinogenesis or drug resistance. We employed a titration-based paradigm (quantitative high-throughput screening or qHTS), where all compounds were tested at multiple concentrations for their effect on cell viability. Concentration-response curves (CRCs) were derived directly from the primary screen, and both potency and efficacy values were used to identify compounds with robust bioactivity profiles. We screened the NIH Chemical Genomics Center (NCGC) Pharmaceutical Collection (NPC) and Mechanism Interrogation Plate (MIPE) small molecule collections of approved and investigational compounds against these cell lines; and measured metabolically active cells after 48 hours of compound treatment as a proxy for cell viability. […] Assay Submitter: Nathalia J. Martinez, National Center for Advancing Translational Sciences, National Institutes of Health, Rockville, MD, USA; email: natalia.martinez@nih.gov Shen, M et al. Quantitative high-throughput phenotypic screening of pediatric cancer cell lines identifies multiple opportunities for drug repurposing. Oncotarget 2017 Dec 19;9(4):4758-4772. PMID 29435139.
The cells were obtained from University of North Carolina (UNC), Pediatric Preclinical Testing Program (PPT), and Coriell Institute (CI). qHTS cell viability assay: Cells were assayed in growth media at a density of 500-1,000 cells/well. Five microliters of cells were dispensed into 1,536-well, white, solid-bottom, TC-treated plates (Greiner Bio One) using a multidrop dispenser and incubated at 37 degrees C, 5% CO2, under a humidified atmosphere for 5 hours. Twenty-three nanoliters of compounds and controls (neutral control DMSO or positive control bortezomib at final concentration of 2.3 µM) were subsequently transferred by Kalypsys pintool. For primary screens, the MIPE collection was tested at 11-point dilutions (final concentrations range from 0.78 nM to 46 µM) and the NPC collection at 8-point dilutions (final concentrations range from 0.59 nM to 46 µM). Compounds tested in follow-up screens were assayed at 11-point dilutions. Cells were incubated for 48 hours, followed by addition of 3 µL of CellTiter-Glo (Promega). After a 15 min incubation at room temperature, samples were analyzed for luminescence intensity using a ViewLux High-throughput CCD imager equipped with clear filters.
For the compound `C[C@@H]1CC2=CC(=O)CC[C@@H]2[C@H]2CC[C@@]3(C)[C@@H](CC[C@]3(C)O)[C@@H]21`, the “activity change, negative = cytotoxic” value was 4.27%. For `C#C[C@]1(O)CC[C@H]2[C@@H]3CCC4=CC(=O)CC[C@]4(C)[C@H]3CC[C@@]21C`, the “activity change, negative = cytotoxic” value was 0%. On the same count and under the same terms, to `CCC(C)C(C)(COC(N)=O)COC(N)=O` (stereo not given) belongs 8.65%; to `O=[N+]([O-])O[C@H]1CO[C@H]2[C@@H]1OC[C@H]2O[N+](=O)[O-]`, 14.5%; to `CC(C)c1c(CN(C)C(C)Cc2ccccc2)n(C)n(-c2ccccc2)c1=O` (stereo not given), 0.833%. Still for that read-out and setting: with `O=C1OC(c2ccc(O)c(S(=O)(=O)O)c2)(c2ccc(O)c(S(=O)(=O)O)c2)c2c(Br)c(Br)c(Br)c(Br)c21` the figure was 7.19%; with `COc1ccc2c(c1OC)C(=O)O[C@H]2[C@@H]1c2cc3c(cc2CCN1C)OCO3`, 0%. Take `Clc1cccc(SC2CCNCC2)n1`: the “activity change, negative = cytotoxic” value is -2.34%.

For the compound `O=c1[nH]c2ccccc2n1C1CCNCC1`, the “activity change, negative = cytotoxic” value was 1.8%. The same measure, in the same setting: to `C#CC(O)(C=CCl)CC` (stereo not given) belongs 0%. Still for that read-out and setting: to `CNC(C)(C)Cc1ccccc1` belongs 8.49%; to `COc1ccc2c3c1O[C@H]1[C@H](O)CC[C@H]4[C@@H](C2)N(C)CC[C@@]341`, 0% [at 92.7 µM]; to `CCN(CC)CCc1c[nH]c2ccccc12`, -17.5% [at 155 µM]. The same measure, in the same setting: to `CCOP(=S)(OCC)Oc1ccc2c(C)c(Cl)c(=O)oc2c1` belongs 16.8%; to `CC(Cc1ccccc1)NCCn1cnc2c1c(=O)n(C)c(=O)n2C` (stereo not given), -4.42% [at 92.7 µM]; to `COc1cccc([C@@]2(O)CCCC[C@@H]2CN(C)C)c1`, -3.49%. As for `COc1cc(CCN)cc(OC)c1OC`, the “activity change, negative = cytotoxic” value was -5.69% [at 92.7 µM].

As to `C[C@]12CC[C@H]3[C@@H](CC[C@@]45O[C@H]4C(O)=C(C#N)C[C@]35C)[C@H]1CC[C@H]2O`, the Potency was 13.2 µM (active). For the compound `CCC1(CC)C(=O)C=CNC1=O`, the “activity change, negative = cytotoxic” value is -5.58%. The same measure, in the same setting: with `CN(C)CCc1c[nH]c2cccc(OP(=O)(O)O)c12` the figure was -19.6% [at 92.7 µM]. On the same count and under the same terms, with `CCN[C@@H](C)Cc1ccccc1` the figure was -11.6% [at 92.7 µM]. Still for that read-out and setting: with `C[C@]12CC[C@H]3[C@@H](CCC4=CC(=O)CC[C@@H]43)[C@@H]1CC[C@@H]2OC(=O)CCC1CCCCC1` the figure was -13.7%; with `CCC(CC)(CNC(=O)CCCO)c1cccc(OC)c1`, 29.7%.

As for `CC(C)N(CCC(C(N)=O)(c1ccccc1)c1ccccn1)C(C)C` (stereo not given), the “activity change, negative = cytotoxic” value was -17.4%. In the case of `CN1CC[C@]23c4c5ccc(O)c4O[C@H]2[C@@H](O)CC[C@H]3[C@H]1C5`, the “activity change, negative = cytotoxic” value was 0% [at 92.7 µM]. On the same count and under the same terms, to `O=C1c2ccccc2C(=O)C1C(=O)C(c1ccccc1)c1ccccc1` belongs 0%. Regarding `CC(NC(C)(C)C)C(=O)c1cccc(Cl)c1` (stereo not given), the Potency entry was “inactive”. Regarding `C[N+]1(CCF)[C@@H]2CC[C@H]1CC(OC(=O)C(O)(c1ccccc1)c1ccccc1)C2` (stereo not given in full), the “activity change, negative = cytotoxic” value was 19.8%. Turning to `O=P1(N(CCCl)CCCl)NCCCO1` (stereo not given), the Potency result was “inactive”. For `CN1CCC(O)(c2ccc(F)cc2)C(C(=O)c2ccc(F)cc2)C1` (stereo not given), the “activity change, negative = cytotoxic” value was 10.3%. The same measure, in the same setting: to `C[C@]12CCC(=O)C=C1CC[C@@H]1[C@@H]2CC[C@]2(C)C(=O)CC[C@@H]12` belongs 0%. Regarding `C[C@]12CC[C@@H]3c4ccc(OC(=O)N(CCCl)CCCl)cc4CC[C@H]3[C@@H]1CC[C@@H]2O`, the “activity change, negative = cytotoxic” value was -5.79%. Regarding `CC(=O)C1CCOC1=O` (stereo not given), the “activity change, negative = cytotoxic” value is 0%. For the compound `CC1(C)C(C=C(Cl)Cl)C1C(=O)OC(C#N)c1cccc(Oc2ccccc2)c1` (stereo not given), the “activity change, negative = cytotoxic” value is 15.8%. As for `COC(=O)[C@@H](N)CCCN/C(N)=N/[N+](=O)[O-]`, the “activity change, negative = cytotoxic” value is -2.18%. Still for that read-out and setting: with `O=C1c2ccccc2C(=O)c2ccccc21` the figure was 14.6% [at 16.1 µM]. The same measure, in the same setting: to `CCCCC/C=C\C/C=C\C/C=C\C/C=C\CCCC(=O)NCC(=O)O` belongs 19.6%; to `C[C@H](N)C(=O)c1ccccc1`, -16.2% [at 155 µM]. Consider `COc1cccc2c1C(=O)c1c(O)c3c(c(O)c1C2=O)C[C@@](O)(C(=O)CO)CC3OC1CC(N2CCOC(OC)C2)C(O)C(C)O1` (stereo not given in full), for which the Potency was 0.0266 µM (active). As for `NC(=O)CS(=O)C(c1ccccc1)c1ccccc1` (stereo not given), the “activity change, negative = cytotoxic” value is 14.7%.
